Growth data for 7 compounds are collected here from PubChem BioAssay (NCI).

Among the test systems are NCI-H23 lung; NCI-H226 lung; NCI-H322M lung; HOP-62 NSCLC; NCI-H460 lung; HOP-92 NSCLC; NCI-H522 lung; A549/ATCC NSCLC; 786-0 renal; COLO 205 colon; DU-145 prostate; K-562 leukemia; MALME-3M melanoma; MDA-MB-231 breast; RXF 393 renal; SF-268 CNS; SF-295 CNS; SF-539 CNS; UACC-257 melanoma; M14 melanoma.
Test in all cases: NCI-60 one-dose screen, 48 h (100 = growth as untreated, 0 = no growth, -100 = all killed)
Details in all cases: 10 µM unless noted

Each structure is given as a SMILES string. About 83,000 compounds went through this panel and 20% of them were active in at least one assay; those are over-represented in the sample as a whole.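 Values shown are percent growth following 48 h exposure of cells in 96-well plates to a single concentration of compound; below 10 was considered active.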 A number with no mark means an inactive call. Active and inactive are the calls of the source.

As for `Fc1ccc2[nH]cc(-c3nc(-c4c[nH]c5c(Cl)nccc45)cs3)c2c1`, the growth with NCI-H23 lung is 60.4%; with NCI-H226 lung, 40%; in the experiment with NCI-H322M lung, 76.7%; in the experiment on HOP-62 NSCLC, 57.1%; in the experiment on NCI-H460 lung, 4.9% (active); in the experiment on HOP-92 NSCLC, 36.4%. Also, the growth is 16.7% in the experiment with NCI-H522 lung; 22.5% with A549/ATCC NSCLC; -19.4% (active) with 786-0 renal; 25.2% in the experiment with COLO 205 colon; 32% with DU-145 prostate; 11.8% with K-562 leukemia. For the same compound, the growth in the experiment on MALME-3M melanoma was 74.3%; in the experiment on MDA-MB-231 breast, 13.7%; in the experiment on RXF 393 renal it was 16.3%; in the experiment with SF-268 CNS it was 67.2%; in the experiment with SF-295 CNS, 18.1%; in the experiment with SF-539 CNS it was 41.1%. In addition, the growth was -38.3% (active) in the experiment on UACC-257 melanoma and -5.3% (active) in the experiment on M14 melanoma.
Take `COC(=O)/C(CCC=C(C)C)=C1\[C@@H](OC(C)=O)C[C@@]2(C)[C@H]1C/C(=N/O)[C@H]1[C@@]3(C)CC/C(=N\O)[C@@H](C)[C@@H]3CC[C@@]12C`: the growth with NCI-H23 lung was 99.5%; with NCI-H226 lung, 96.8%; in the experiment on NCI-H322M lung it was 109%; in the experiment with HOP-62 NSCLC, 105%; in the experiment with NCI-H460 lung it was 105%; in the experiment on HOP-92 NSCLC it was 95.4%. In addition, the growth was -57.1% (active) in the experiment with NCI-H522 lung; 94% with A549/ATCC NSCLC; 96.3% in the experiment with 786-0 renal; 106% in the experiment on COLO 205 colon; 106% with DU-145 prostate; 83.6% in the experiment on K-562 leukemia. For the same compound, the growth with MALME-3M melanoma is 119%; with MDA-MB-231 breast, 86.5%; with RXF 393 renal it was 104%; in the experiment with SF-268 CNS, 89.1%; with SF-295 CNS it was 101%; in the experiment with SF-539 CNS, 89.4%. The growth in the experiment with UACC-257 melanoma was 118%; in the experiment with M14 melanoma, 98.6%.
As for `CC(O)CNC(Cc1ccccc1)c1ccc2c(c1)OCO2` (stereo not given), the growth in the experiment with NCI-H23 lung is 98.5%; with NCI-H226 lung, 90%; in the experiment on NCI-H322M lung it was 93.6%; in the experiment on HOP-62 NSCLC it was 60.9%; in the experiment on NCI-H460 lung, 103%; in the experiment on HOP-92 NSCLC, 67.2%. In addition, the growth in the experiment on NCI-H522 lung is 71.9%; in the experiment with A549/ATCC NSCLC, 84.6%; with 786-0 renal, 83%; with COLO 205 colon, 71.4%; in the experiment with DU-145 prostate, 107%; in the experiment with K-562 leukemia it was 90.5%. The growth in the experiment with MALME-3M melanoma is 91%; in the experiment with MDA-MB-231 breast, 99.5%; with RXF 393 renal, 110%; with SF-268 CNS, 95.9%; in the experiment on SF-295 CNS, 88.8%; in the experiment with SF-539 CNS, 87.4%. Further, the growth in the experiment on UACC-257 melanoma is 103%; in the experiment with M14 melanoma, 80.4%.
As to `COc1cc2c(cc1OCCCN1CCN(C(=S)SCCC(C#N)(c3ccccc3)c3ccccc3)CC1)N=C[C@@H]1CCCN1C2=O`, the growth in the experiment with NCI-H23 lung was -46.7% (active); with NCI-H226 lung it was -55.8% (active); with NCI-H322M lung, -62.2% (active); in the experiment on HOP-62 NSCLC, 1.76% (active); in the experiment with NCI-H460 lung, -80.3% (active); with HOP-92 NSCLC it was -71% (active). In addition, the growth in the experiment with NCI-H522 lung was -48.3% (active); in the experiment with A549/ATCC NSCLC, -3.55% (active); in the experiment on 786-0 renal, -94.9% (active); in the experiment on COLO 205 colon, -69.5% (active); in the experiment on DU-145 prostate, -100% (active); with K-562 leukemia, -5.69% (active). Moreover, the growth was -89.3% (active) with MALME-3M melanoma; -31.1% (active) with MDA-MB-231 breast; -92.9% (active) with RXF 393 renal; -72.5% (active) in the experiment on SF-268 CNS; -14.2% (active) in the experiment on SF-295 CNS; -94.7% (active) with SF-539 CNS. For the same compound, the growth in the experiment on UACC-257 melanoma is -45.5% (active); with M14 melanoma, -76.6% (active).
`Nc1cc(Br)cc2c1[nH]c(=O)c1ccccc12`: the growth is 83.4% in the experiment on NCI-H23 lung; 91.9% with NCI-H226 lung; 109% in the experiment on NCI-H322M lung; 102% in the experiment with HOP-62 NSCLC; 93.4% in the experiment on NCI-H460 lung; 77.6% in the experiment with HOP-92 NSCLC. The growth with NCI-H522 lung was 98.1%; in the experiment on A549/ATCC NSCLC, 91.7%; in the experiment on 786-0 renal, 101%; in the experiment with COLO 205 colon it was 106%; with DU-145 prostate it was 106%; with K-562 leukemia it was 92.5%. In addition, the growth is 124% with MALME-3M melanoma; 102% in the experiment on MDA-MB-231 breast; 103% in the experiment on RXF 393 renal; 106% in the experiment with SF-268 CNS; 108% in the experiment with SF-295 CNS; 112% in the experiment with SF-539 CNS. Also, the growth is 94.7% with UACC-257 melanoma and 114% with M14 melanoma.
Consider `CCOC(=O)NCCCC(=O)NCCc1ccccc1`, for which the growth in the experiment on NCI-H23 lung was 98.9%; in the experiment on NCI-H226 lung, 96.3%; with NCI-H322M lung, 106%; in the experiment on HOP-62 NSCLC it was 108%; with NCI-H460 lung, 110%; with HOP-92 NSCLC, 111%. Moreover, the growth is 106% with NCI-H522 lung; 107% with A549/ATCC NSCLC; 105% in the experiment on 786-0 renal; 114% in the experiment on COLO 205 colon; 103% in the experiment on DU-145 prostate; 106% in the experiment with K-562 leukemia. Besides, the growth in the experiment on MALME-3M melanoma is 103%; in the experiment with MDA-MB-231 breast, 108%; in the experiment on RXF 393 renal it was 101%; in the experiment with SF-268 CNS it was 101%; in the experiment with SF-295 CNS, 104%; in the experiment on SF-539 CNS, 106%. Further, the growth in the experiment on UACC-257 melanoma is 103%; in the experiment with M14 melanoma, 102%.
As to `COc1cc(-c2cc(-c3ccc(Nc4nc(Nc5ccc(Cl)cc5)nc(Nc5ccc(Cl)cc5)n4)cc3)no2)cc(OC)c1OC`, the growth is 88.3% in the experiment with NCI-H23 lung; 78% with NCI-H226 lung; 80.8% with NCI-H322M lung; 70.3% with HOP-62 NSCLC; 76.2% with NCI-H460 lung; 37.9% in the experiment on HOP-92 NSCLC. For the same compound, the growth with NCI-H522 lung is 76.5%; with A549/ATCC NSCLC it was 66.7%; in the experiment on 786-0 renal, 72.7%; with COLO 205 colon, 51.5%; in the experiment with DU-145 prostate, 80.6%; with K-562 leukemia, 50.9%. Moreover, the growth is 88.7% in the experiment on MALME-3M melanoma; 64.4% in the experiment with MDA-MB-231 breast; 33.9% in the experiment on RXF 393 renal; 67.9% with SF-268 CNS; 62.3% in the experiment with SF-295 CNS; 74.9% with SF-539 CNS. In addition, the growth was 100% in the experiment on UACC-257 melanoma and 68.3% in the experiment on M14 melanoma.
